Source: PubChem BioAssay
CtBP-E1A inh = qHTS Assay for Inhibitors of the CtBP/E1A Interaction; AlphaScreen GST-E1A/His-CtBP binding, 1536-well; active compounds read low; actives 0.49% (n = 340,000); activity change, % (concentration not given with the values); in the data active = activity change below about -65%; inconclusive = mostly about -30% to -63%
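Steps: dispense buffer (Tris pH 8.0, NaCl 300 mM, TCEP 1 mM, BSA, Tween 20); add 5X protein mix (GST-E1A, His-CtBP, 125 nM each); pin 23 nL compound; 2 h at 37 °C, dark; add 5X beads (50 ug/mL); 1 h; read.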
RORg inh = qHTS for inhibitors of ROR gamma transcriptional activity | actives 5.4% (n = 310,000) | Drosophila S2 Gal4-RORgamma UAS-luciferase reporter, 20 h | Potency, µM (highest dose often 53.6 µM), most hits filed as inhibitors | Nuclear receptor ROR-gamma (Mus musculus), P51450; note: nearly all actives have a fitted effect of over 60% in size
Target sequence (P51450 whole entry, looked up, the tested form may be a part): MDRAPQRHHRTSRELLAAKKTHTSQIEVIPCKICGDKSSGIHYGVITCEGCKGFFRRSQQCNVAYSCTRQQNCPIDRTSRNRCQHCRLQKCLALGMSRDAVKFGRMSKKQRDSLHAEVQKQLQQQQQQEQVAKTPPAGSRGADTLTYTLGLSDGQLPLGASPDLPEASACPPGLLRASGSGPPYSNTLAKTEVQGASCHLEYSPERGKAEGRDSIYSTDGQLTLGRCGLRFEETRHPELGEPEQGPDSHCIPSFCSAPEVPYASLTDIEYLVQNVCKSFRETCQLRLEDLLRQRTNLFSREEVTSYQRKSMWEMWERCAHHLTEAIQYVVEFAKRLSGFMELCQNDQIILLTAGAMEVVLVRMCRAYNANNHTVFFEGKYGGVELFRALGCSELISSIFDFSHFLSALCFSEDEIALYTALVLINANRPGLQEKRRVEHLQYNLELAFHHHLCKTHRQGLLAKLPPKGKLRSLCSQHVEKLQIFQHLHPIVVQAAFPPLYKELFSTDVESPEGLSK
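Stable Schneider cell line, Gal4 DNA-binding domain fused to ROR gamma, UAS-luciferase. Cmpd 1 hr RT → CuSO4 700 uM final → 20 hr RT → luciferase reagent 10 min → luminescence.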
MBNL1-CUG inh = qHTS Assay for Inhibitors of MBNL1-poly(CUG) RNA binding; TR-FRET MBNL1-His/biotin-(CUG)12 binding, 665/545 ratio; Potency, µM (highest dose often 57.5 µM), most hits filed as inhibitors; actives 0.036% (n = 280,000); AID 2675, 2010; active = well fitted inhibition curve with a large enough effect in the signal ratio, with a control signal flat, not every such curve was filed as active; inconclusive = small, poorly fitted or top-dose-only effect, or effect the other way, or a change in a side signal; inactive = no such curve, though single readings can be large or run the other way; the % refers to the signal ratio
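His-tagged MBNL1 binding to biotinylated (CUG)12 RNA was measured by TR-FRET using terbium anti-His antibody (0.055 ng/ul final) and streptavidin-XL665 (5 nM final). Compounds were titrated 92 nM to 58 uM; 60 min at room temperature.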
Gal4-VP16 FLuc = VP16 counterscreen qHTS for inhibitors of ROR gamma transcriptional activity; Potency, µM (series often up to 53.6 µM), actives largely listed as inhibitors; actives 3.5% (n = 310,000); AID 2546, 2010; Drosophila S2 Gal4-VP16 UAS-luciferase, luminescence, 20 h;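 note: Gal4-VP16 expression switched on by copper sulfate through the metallothionein promoter; nearly all actives have a fitted effect of over 50% in size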
Six1-Eya2 inh = qHTS Assay for Inhibitors of the Six1/Eya2 Interaction; activity change, % (test concentration not listed); actives 0.56% (n = 360,000); Homeobox protein SIX1 (Homo sapiens) + Protein phosphatase EYA2 (Homo sapiens), …; AlphaScreen GST-Six1/His-Eya2 binding, biochemical; active compounds read low; in the data active = activity change below about -65%; inconclusive = mostly about -30% to -63%
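Six1/Eya2 binding was read as AlphaScreen signal after compounds were pinned into GST-Six1 plus His-tagged Eya2 (5X stock 250/500 nM) in pH 8.0 Tris/NaCl/TCEP buffer, beads added, then incubated 1 h, 37 C, dark.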
CBFb RUNX1 block = qHTS Assay for Compounds Blocking the Interaction Between CBF-beta and RUNX1 for the Treatment of Acute Myeloid Leukemia. AlphaScreen CBFb-His/RUNX1-biotin binding, biochemical. Potency, µM (highest dose often 59.8 µM), usual class: inhibitors. 230,000 tested, under 10 active
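Room-temperature protein-protein interaction test with 30 nM each of His-tagged CBF-beta and biotinylated RUNX1, 15 min with compound, then 90 min with nickel plus streptavidin beads. Signal read in AlphaScreen mode.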
Numbers stand for hits; i = inactive; ? = inconclusive; nt = no result shown; [ ] = another dose, or the depositor's remark. In the library only some 5.5% were active in any assay of this set; here they are far more common. Unless noted, calls come from the whole dose curve; as a rule, active = well fitted curve in the direction sought with a large enough effect; inconclusive = small, poorly fitted or top-dose-only effect, or another doubt; inactive = no such curve, though single readings can be large; an effect the other way counts as inactive or inconclusive.

SMILES	CtBP-E1A inh	RORg inh	MBNL1-CUG inh	Gal4-VP16 FLuc	Six1-Eya2 inh	CBFb RUNX1 block
N=C1SCC(=O)N1c1ncc(Cc2cccc(Cl)c2)s1	i	0.35µM	i	0.89µM	i	i
O=C1N/C(=N\N=C\c2cccs2)SC1Cc1ccc(Cl)cc1Cl (configuration not stated)	i	0.355µM	i	0.251µM	i	i
Cn1cccc1C(=O)N1CCC2(CCN(Cc3ccc(C#N)cc3)CC2)CC1	nt	i	nt	i	nt	nt
Oc1c(Cl)cc(Cl)cc1/C=N/NC(=S)NC1CC2C=CC1C2 (configuration not stated)	-82	4.5µM	i	20µM	?	i
c1ccc(N2CCN(Cc3ccnc4ccccc34)CC2)cc1	i	i[0.365 µM]	i	nt	i	i
CC(CCc1ccccc1)NC(=O)Cc1ccccc1 (configuration not stated)	i	i	i	i	i	i
O=c1sc(Nc2ccccc2)nc2ccccc12	i	i	i	i	i	i
O=C(/C=C1\OCc2ccccc21)c1ccccc1	i	nt	nt	nt	i	nt
COc1ccc(NC(=O)c2cc(S(=O)(=O)N3CCOCC3)ccc2C)cc1S(=O)(=O)N1CCCCC1	nt	nt	nt	nt	i	nt
O=C(c1cccc(F)c1)N1CCC2(CCCN(c3ncccn3)C2)CC1	nt	i	nt	i	nt	nt
CC1CCC(C(C)C)C(OC(=O)C[n+]2cccc(C(N)=O)c2)C1 (configuration not stated)	i	i	i	i	i	i
CNC(=S)N/N=C/c1ccc(-c2ccc(C(=O)O)cc2)o1	i	4µM	?	i	i	i
Cc1ccccc1OCC(=O)N/N=C/c1cc2ccccc2nc1Cl	i	i	i	i	i	i
COc1ccc(N(C(=O)Cc2cccs2)C(C(=O)NC2CCCC2)c2ccncc2)cc1OC (configuration not stated)	i	i	i	i	i	nt
Cc1ccccc1-c1cncnc1N1CCN(C)CC1	nt	i	nt	i	nt	nt
CC(C)(C)c1ccc(-c2noc(C(=O)NN)n2)cc1	i	10µM	i	i	i	i
CC(C)(C)C1C/C(=C/c2ccccn2)C(=O)/C(=C/c2ccccn2)C1 (configuration not stated)	i	5.6µM	i	?	i	i
CCCCNC(=O)CC1Nc2ccccc2NC1=O (configuration not stated)	i	i	i	i	i	i
CNC(=S)N/N=C/c1ccc(-c2ccc(Cl)c([N+](=O)[O-])c2)o1	i	4.5µM	i	3.5µM	i	?
COc1ccccc1CCNC(=O)CCn1nc(C)c2c(C)n(-c3ccccc3)nc2c1=O	i	i	i	i	i	nt
CCC1CCCCN1C(=O)COc1c(Br)cc(Br)c2cccnc12 (configuration not stated)	i	13µM	i	?	i	i
CNC(=S)Nc1ccccc1-c1ccccc1	i	11.2µM	i	?	i	i
CN(C)c1ccc(/C=N/n2c(-c3cccnc3)n[nH]c2=S)cc1	i	i	?	i	i	i
CCOC(=O)c1ccc(NC(=O)c2nc[nH]c2C(=O)N[C@H](C)c2ccccc2)cc1	nt	2.8µM	i	7.1µM	i	i
CCCCC1=NN(C(=O)c2ccco2)C(O)(C(F)(F)F)C1 (configuration not stated)	i	6.3µM	i	18µM	i	i
SMILES	CtBP-E1A inh	RORg inh	MBNL1-CUG inh	Gal4-VP16 FLuc	Six1-Eya2 inh	CBFb RUNX1 block
OCC(O)C(O)C(O)CO (configuration not stated)	nt	i	nt	?	nt	i
C[C@H](C(=O)O)c1ccc2cc(O)ccc2c1	nt	i	nt	i	nt	i
COc1ccc(-c2nnn(CCC(=O)O)n2)cc1	i	2.2µM	i	i	i	i
Cc1ccnc(Nc2nc(-c3ccc(O)c(O)c3)cs2)c1	?	11µM	i	5.6µM	i	nt
Cc1ccccc1NC(=O)CCC(=O)OCC(=O)c1ccc(-c2ccccc2)cc1	i	7.9µM	i	10µM	i	i
Cc1noc(C)c1-c1ccc2ncnc(NCc3cccnc3)c2c1	nt	i	nt	i	nt	nt
CCCCOc1ccccc1NC(=O)CC1Nc2ccccc2NC1=O (configuration not stated)	i	10µM	i	?	i	i
Cc1cn(C2CCC(CO)O2)c(=O)[nH]c1=O (configuration not stated)	i	i	i	i	i	nt
COC1OCC(O)C(OC(=O)c2ccccc2)C1OC(=O)c1ccccc1 (configuration not stated)	i	nt	nt	nt	i	nt
COC(=O)c1sc(-c2ccc(C(C)(C)C)cc2)cc1NC(=O)CCC(=O)O	i	i	?	?	i	i
CC(=O)Nc1cccc(C2=CC(c3ccco3)n3ncnc3N2)c1 (configuration not stated)	nt	6.3µM	?	i	nt	i
Cc1nonc1C(=O)N/N=C/c1ccncc1	nt	i	i	i	i	i
Nc1ccc(-c2nc3c(ccc4ccccc43)[nH]2)cc1	nt	0.89µM	i	?	i	nt
C#CC(=O)N(c1ccc(OC)c(OC)c1)C(C(=O)NC1CCCC1)c1cccs1 (configuration not stated)	i	2.51µM	i	8.91µM	i	i
CCN(CC)S(=O)(=O)c1ccc(O)c(C(=O)OCC(=O)NC23CC4CC(CC(C4)C2)C3)c1	i	nt	nt	nt	i	nt
COC(=O)Cn1c(O)c(N=NC(=O)CNC(=O)c2ccncc2)c2ccccc21	i	i	?	i	i	nt
CC(C)c1ccc(/C=N/NC(=O)c2cccc(S(=O)(=O)N3CCOCC3)c2)cc1	i	i	i	i	i	i
O=C(NC(=S)NCc1ccccc1)c1ccccc1[N+](=O)[O-]	i	7.9µM	i	16µM	i	i
O=[N+]([O-])c1cc2ncccc2c2ncccc12	i	nt	nt	nt	i	nt
